Measured values: PubChem BioAssay (Tox21)
Results filed as inconclusive are left out. Activity calls are given as the source filed them. Unless noted, calls come from the whole dose curve.

Columns and labels:
[1] = Nuclear factor erythroid 2-related factor 2/antioxidant responsive element (Nrf2/ARE) small molecule agonists: qHTS cell viability counter screen in human keratinocytes (AID 1919968; active = well fitted curve in the direction sought with a large enough effect in the repeat runs; an effect the other way counts as inactive or inconclusive; note: nearly all actives have a fitted effect of over 55% in size)
Procedure, shortened: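 Seed 1,500 KeratinoSens cells per well, then incubate 5 h at 37 C/5% CO2. Add compounds in DMSO and incubate 23 h. Add CellTiter-Fluor, wait 1 h and read fluorescence.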

[2] = target: Gonadotropin-releasing hormone receptor (Homo sapiens) (UniProt P30968); experiment: Human gonadotropin-releasing hormone receptor (GnRHR) small molecule agonists, calcium flux assay in GnRHR-HEK293 cells (AID 1920063); note: nearly all actives have a fitted effect of over 35% in size
Procedure, shortened: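 Cells: HEK293 stably expressing human GnRHR. Steps: overnight (18 h) culture, 1 h calcium dye loading at 37 C, compound addition, kinetic fluorescence read at 480/540 nm. Each compound tested at 15 concentrations in triplicate.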

[3] = target: KiSS-1 receptor (Homo sapiens) (UniProt Q969F8); experiment: Human kisspeptin (KISS1R) small molecule agonists, calcium flux assay in KISS1R-HEK293 cells (AID 1920064; active = well fitted curve in the direction sought with a large enough effect in the repeat runs; an effect the other way counts as inactive or inconclusive)
Procedure, shortened: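 Cells plated and incubated 18 h; dye added, 1 h at 37 C; compounds in DMSO pinned in; signal read at 480/540 nm every second for 3 min. Each compound tested at 15 concentrations in triplicate.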

[4] = G protein-coupled receptor (GPCR) small molecule agonists, calcium flux assay: HEK293 wild type cell line counter screen (AID 1920065)
Procedure, shortened: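 Counter-screen of the Tox21 10K library for non-specific calcium release: dye-loaded cells received compounds in DMSO and were monitored by kinetic fluorescence (480/540 nm, 3 min). Fifteen concentrations, run in triplicate.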

[5] = p53 small molecule agonists, cell-based qHTS assay with human liver microsomes (AID 1963577);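 note: p53 response element beta-lactamase reporter cells with liver microsomes plus NADPH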
Procedure, shortened: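 With metabolic activation: human liver microsomes (0.5 mg/mL final) plus NADPH (0.5 mg/mL final) added alongside compounds to p53RE-bla cells; 16 h 37 C exposure; beta-lactamase read by LiveBLAzer fluorescence.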

[6] = p53 small molecule agonists, cell-based qHTS assay with rat liver microsomes (AID 1963578)
Procedure, shortened: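 Metabolic activation by rat liver microsomes and NADPH, each 0.5 mg/mL final, added right after compounds to p53RE-bla reporter cells (4,000/well, plated 5 h earlier). 16 h at 37 C, then LiveBLAzer substrate for 2 h at room temperature in the dark; fluorescence read-out.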

[7] = p53 small molecule agonists, cell-based qHTS assay with human liver microsomes: qHTS cell viability counter screen (AID 1963579); note: nearly all actives have a fitted effect of over 45% in size
Procedure, shortened: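 Metabolic activation used human liver microsomes and NADPH, both 0.5 mg/mL final, over 16 hours at 37 C on p53RE-bla cells (4,000/well). Cytotoxicity measured by CellTiter-Glo luminescence, 30 min at room temperature.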

[8] = p53 small molecule agonists, cell-based qHTS assay with rat liver microsomes: qHTS cell viability counter screen (AID 1963580); note: nearly all actives have a fitted effect of over 45% in size
Procedure, shortened: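 p53RE-bla HCT-116 cells were exposed 16 h at 37 C to compounds with rat liver microsomes (0.5 mg/mL) and NADPH (0.5 mg/mL). Viability was measured in the same wells as ATP content by CellTiter-Glo luminescence.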

[9] = p53 small molecule agonists, cell-based qHTS assay: qHTS cell viability counter screen (AID 1963581); note: nearly all actives have a fitted effect of over 45% in size
Procedure, shortened: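 Cells: HCT-116 with p53 response element-driven beta-lactamase. Treatment: 16 h, 37 C, compounds in DMSO. Read: CellTiter-Glo luminescence after 30 min RT.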

[10] = p53 small molecule agonists, cell-based qHTS assay (AID 1963582; active = well fitted activation curve with a large enough effect in the signal ratio in the repeat runs, not every such curve was filed as active; the % refers to the signal ratio)
Procedure, shortened: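 Quantitative HTS in p53RE-bla cells: after a 5 h settling period, compounds delivered in DMSO were left on cells for 16 h at 37 C, and reporter induction was measured as fluorescence following 2 h substrate loading.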

[11] = cAMP Responsive Elements (CRE) small molecule agonists, cell-based qHTS assay (AID 1963590)
Procedure, shortened: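 Agonist mode qHTS in CRE-bla HEK 293T cells: compounds dosed from DMSO for 3 h at 37 C/5% CO2, followed by LiveBLAzer B/G FRET substrate for 2 h at room temperature.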

[12] = cAMP Responsive Elements (CRE) small molecule antagonists, cell-based qHTS assay (AID 1963591; active = well fitted inhibition curve with a large enough effect in the signal ratio in the repeat runs, not every such curve was filed as active; the % refers to the signal ratio)
Procedure, shortened: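 Antagonist mode: test compounds are co-incubated with the adenylyl cyclase activator NKH477 (0.25 uM final) on CRE-bla HEK293T cells for 3 h at 37 °C, followed by LiveBLAzer substrate loading.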

[13] = target: Beta-2 adrenergic receptor (Homo sapiens) (UniProt P07550); experiment: Adrenergic beta2 receptor (ADRB2) small molecule antagonists, cell-based qHTS assay (AID 1963592); note: series mostly up to about 92 µM; nearly all actives have a fitted effect of over 50% in size
Procedure, shortened: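 Cells (CHO, stable ADRB2 overexpression) incubated 18-20hr at 37C; compounds added from DMSO; agonist mix (1nM isoproterenol, 100uM IBMX, 25uM Ro-20-1724) added; 0.5hr RT; d2-cAMP and anti-cAMP-cryptate added; 1hr RT; 665/615 nm read.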

[14] = target: Beta-2 adrenergic receptor (Homo sapiens) (UniProt P07550); experiment: Adrenergic beta2 receptor (ADRB2) small molecule agonists, cell-based qHTS assay (AID 1963593);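 note: CHO cells stably overexpressing human ADRB2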
Procedure, shortened: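 CHO cells stably over-expressing ADRB2 were plated overnight at 37C, then dosed with compounds plus a stimulation mix containing 100uM IBMX and 25uM Ro-20-1724 for 0.5hr at room temperature. cAMP was measured by HTRF competition, 1hr.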

[15] = target: D(2) dopamine receptor (Homo sapiens) (UniProt P14416); experiment: Dopamine D2 receptor (DRD2) small molecule agonists, cell-based qHTS assay (AID 1963594); note: nearly all actives have a fitted effect of over 35% in size
Procedure, shortened: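 HEK293 cells stably expressing human DRD2, pre-treated with PDE inhibitor Ro20-1724 (0.1 mM final) and compound 10 min at room temperature, then stimulated with NKH477 (200nM […]) for 30 min. cAMP read by HTRF (665/620 nm).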

[16] = target: D(2) dopamine receptor (Homo sapiens) (UniProt P14416); experiment: Dopamine D2 receptor (DRD2) small molecule antagonists, cell-based qHTS assay (AID 1963595; active = well fitted inhibition curve with a large enough effect in the signal ratio in the repeat runs, with a control signal flat; the % refers to the signal ratio)
Procedure, shortened: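 DRD2-HEK293; 0.1 mM Ro20-1724; cpd 10 min RT; NKH477 200 nM + quinpirole 12 nM, 30 min RT; HTRF cAMP (cAMP-d2/anti-cAMP cryptate), 665/620 nm ratio after 1 h.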

[17] = target: 5-hydroxytryptamine receptor 2A (Homo sapiens) (UniProt P28223); experiment: 5-hydroxytryptamine receptor 2A (HTR2A) small molecule antagonists, cell-based qHTS assay (AID 1963586); note: nearly all actives have a fitted effect of over 45% in size
Procedure, shortened: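 Antagonist-mode intracellular calcium assay: DOI (4 nM) added after 5 min compound pre-incubation at room temperature to dye-loaded HTR2A-CHO cells. Fluorescence followed for 3 min, sampled every second.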

[18] = target: 5-hydroxytryptamine receptor 2A (Homo sapiens) (UniProt P28223); experiment: 5-hydroxytryptamine receptor 2A (HTR2A) small molecule agonists, cell-based qHTS assay (AID 1963587); note: nearly all actives have a fitted effect of over 30% in size
Procedure, shortened: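 CHO cells stably expressing human HTR2A, plated 18 h, loaded with calcium dye 1 h at 37 C. Agonist mode: compounds added and intracellular calcium fluorescence recorded kinetically for 2 min at 1 sec intervals.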

[19] = target: Muscarinic acetylcholine receptor M1 (Homo sapiens) (UniProt P11229); experiment: Cholinergic receptor muscarinic 1 (CHRM1) small molecule antagonists, cell-based qHTS assay (AID 1963588); note: nearly all actives have a fitted effect of over 40% in size
Procedure, shortened: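 CHRM1-CHO calcium-flux assay, antagonist mode. Cells were seeded 18 h, dye-loaded 1 h at 37 C and given compound for 5 min at RT, then acetylcholine was added at 50nM. FDSS fluorescence was read 3 min; 15 concentrations, three runs.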

[20] = target: Muscarinic acetylcholine receptor M1 (Homo sapiens) (UniProt P11229); experiment: Cholinergic receptor muscarinic 1 (CHRM1) small molecule agonists, cell-based qHTS assay (AID 1963589); note: nearly all actives have a fitted effect of over 35% in size
Procedure, shortened: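 Agonist-mode qHTS in CHO cells stably carrying human muscarinic M1. Intracellular calcium is tracked by fluorescence every second after compound transfer; each compound runs at 15 concentrations in three independent runs.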

Measured: Potency

D(2) dopamine receptor (Homo sapiens), sequence (P14416 whole entry, looked up): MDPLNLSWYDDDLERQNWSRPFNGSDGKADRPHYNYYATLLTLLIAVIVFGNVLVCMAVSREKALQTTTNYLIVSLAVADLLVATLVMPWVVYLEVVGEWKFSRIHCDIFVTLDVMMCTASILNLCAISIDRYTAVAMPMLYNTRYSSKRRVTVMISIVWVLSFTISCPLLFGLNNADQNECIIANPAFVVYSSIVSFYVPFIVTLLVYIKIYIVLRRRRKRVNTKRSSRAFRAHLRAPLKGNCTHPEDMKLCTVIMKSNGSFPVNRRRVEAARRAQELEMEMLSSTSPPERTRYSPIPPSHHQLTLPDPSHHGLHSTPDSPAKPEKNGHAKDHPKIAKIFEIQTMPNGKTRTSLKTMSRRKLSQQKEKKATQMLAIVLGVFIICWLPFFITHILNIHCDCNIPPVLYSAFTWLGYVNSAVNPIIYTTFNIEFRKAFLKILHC
Gonadotropin-releasing hormone receptor (Homo sapiens), sequence (P30968 whole entry, looked up): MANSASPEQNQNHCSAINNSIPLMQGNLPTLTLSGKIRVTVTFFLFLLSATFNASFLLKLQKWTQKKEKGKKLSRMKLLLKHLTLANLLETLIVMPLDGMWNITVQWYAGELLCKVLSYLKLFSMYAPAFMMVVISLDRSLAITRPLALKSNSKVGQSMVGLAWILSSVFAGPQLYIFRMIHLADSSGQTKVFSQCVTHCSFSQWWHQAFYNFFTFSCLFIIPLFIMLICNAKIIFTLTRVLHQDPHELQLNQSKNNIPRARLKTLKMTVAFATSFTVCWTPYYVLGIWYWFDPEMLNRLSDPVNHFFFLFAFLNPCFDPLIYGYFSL
Muscarinic acetylcholine receptor M1 (Homo sapiens), sequence (P11229 whole entry, looked up): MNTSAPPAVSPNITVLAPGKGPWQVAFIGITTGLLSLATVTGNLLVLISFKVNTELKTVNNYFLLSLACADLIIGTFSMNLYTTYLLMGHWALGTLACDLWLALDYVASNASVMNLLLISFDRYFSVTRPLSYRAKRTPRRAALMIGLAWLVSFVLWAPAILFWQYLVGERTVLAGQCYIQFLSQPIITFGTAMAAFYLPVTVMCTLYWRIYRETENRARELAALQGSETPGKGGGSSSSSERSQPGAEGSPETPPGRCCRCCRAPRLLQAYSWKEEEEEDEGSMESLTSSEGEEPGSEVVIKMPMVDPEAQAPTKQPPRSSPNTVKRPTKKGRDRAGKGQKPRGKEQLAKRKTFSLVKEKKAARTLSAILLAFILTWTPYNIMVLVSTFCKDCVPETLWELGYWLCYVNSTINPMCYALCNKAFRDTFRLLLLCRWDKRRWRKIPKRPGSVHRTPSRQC
5-hydroxytryptamine receptor 2A (Homo sapiens), sequence (P28223 whole entry, looked up): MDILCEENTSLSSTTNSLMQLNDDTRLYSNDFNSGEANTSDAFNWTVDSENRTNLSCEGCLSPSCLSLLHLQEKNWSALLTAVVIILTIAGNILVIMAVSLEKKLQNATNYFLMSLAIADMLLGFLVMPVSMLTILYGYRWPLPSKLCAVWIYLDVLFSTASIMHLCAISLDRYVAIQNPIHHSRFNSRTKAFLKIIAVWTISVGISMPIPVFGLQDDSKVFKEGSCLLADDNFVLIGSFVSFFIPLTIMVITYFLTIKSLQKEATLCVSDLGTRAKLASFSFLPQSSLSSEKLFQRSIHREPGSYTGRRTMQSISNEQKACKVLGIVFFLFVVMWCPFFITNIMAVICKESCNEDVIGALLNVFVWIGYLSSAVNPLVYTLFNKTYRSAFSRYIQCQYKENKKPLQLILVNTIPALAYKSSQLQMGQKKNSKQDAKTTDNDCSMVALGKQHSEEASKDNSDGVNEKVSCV
KiSS-1 receptor (Homo sapiens), sequence (Q969F8 whole entry, looked up): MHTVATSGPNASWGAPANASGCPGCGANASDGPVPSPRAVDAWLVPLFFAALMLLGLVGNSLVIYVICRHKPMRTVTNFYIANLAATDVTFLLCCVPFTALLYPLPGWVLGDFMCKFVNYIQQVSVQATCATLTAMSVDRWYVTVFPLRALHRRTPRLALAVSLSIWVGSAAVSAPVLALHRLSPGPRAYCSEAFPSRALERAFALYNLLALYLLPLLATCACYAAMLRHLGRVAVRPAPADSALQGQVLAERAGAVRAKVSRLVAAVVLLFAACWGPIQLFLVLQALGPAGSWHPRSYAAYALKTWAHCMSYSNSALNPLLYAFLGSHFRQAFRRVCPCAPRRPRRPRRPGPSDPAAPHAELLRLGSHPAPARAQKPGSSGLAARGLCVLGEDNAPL
Beta-2 adrenergic receptor (Homo sapiens), sequence (P07550 whole entry, looked up): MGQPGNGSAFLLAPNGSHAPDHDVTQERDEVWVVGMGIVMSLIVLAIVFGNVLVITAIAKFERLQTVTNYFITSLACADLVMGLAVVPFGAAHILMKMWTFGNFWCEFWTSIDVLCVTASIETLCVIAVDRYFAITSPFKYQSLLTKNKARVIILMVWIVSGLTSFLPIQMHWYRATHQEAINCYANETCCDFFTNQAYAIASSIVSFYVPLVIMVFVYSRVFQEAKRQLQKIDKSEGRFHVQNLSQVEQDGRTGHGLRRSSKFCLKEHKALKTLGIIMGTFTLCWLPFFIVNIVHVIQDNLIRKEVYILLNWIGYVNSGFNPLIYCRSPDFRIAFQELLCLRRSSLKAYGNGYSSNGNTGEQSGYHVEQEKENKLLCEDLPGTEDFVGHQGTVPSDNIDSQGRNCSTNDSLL

CN(C)CCC[C@@]1(c2ccc(F)cc2)OCc2cc(C#N)ccc21
inactive: [1] | [2] | [3] | [4] | [5] | [6] | [7] | [8] | [9] | [10] | [11] | [12] | [13] | [14] | [15] | [16]

C=CC/C=C/C/C=C/C/C=C/C
inactive: [1] | [2] | [3] | [4] | [5] | [6] | [7] | [8] | [10] | [17] | [18] | [19] | [20] | [11] | [12] | [13] | [14] | [15] | [16]

CCCCCCC(O)CO (configuration not stated)
inactive: [1] | [2] | [3] | [4] | [5] | [6] | [7] | [8] | [9] | [10] | [19] | [20] | [11] | [12] | [13] | [15] | [16]

O=C(O)c1ccc[n+]([O-])c1
inactive: [1] | [2] | [3] | [4] | [5] | [6] | [7] | [8] | [9] | [10] | [18] | [19] | [20] | [11] | [12] | [13] | [15] | [16]

C=CC(C)C#N (configuration not stated)
inactive: [1] | [2] | [3] | [4] | [5] | [6] | [7] | [8] | [9] | [10] | [17] | [19] | [20] | [11] | [12] | [13] | [15] | [16]

CC(CC(C)(C)C)CC(C)(C)CC(C)(C)C (configuration not stated)
inactive: [1] | [2] | [3] | [4] | [5] | [6] | [7] | [8] | [9] | [17] | [18] | [19] | [20] | [12] | [13] | [15] | [16]

Cc1cc(NC(=O)C2=C(O)c3ccccc3S(=O)(=O)N2C)no1
inactive: [1] | [2] | [3] | [4] | [5] | [6] | [7] | [8] | [9] | [18] | [19] | [20] | [11] | [12] | [14] | [15] | [16]
